Experiment [1] can be described thus: qHTS assay to identify small molecule antagonists of the thyroid receptor (TR) signaling pathway (AID 743065). Further: series mostly up to about 70 µM; nearly all actives have a fitted effect of over 55% in size. Put shortly: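 GH3.TRE-Luc rat pituitary cells (two TREs driving luciferase) were dosed with compound, then stimulated with 1 nM T3 (final) for 23.5 h at 37 C. ONE-Glo luminescence was the read-out, with CellTiter-Fluor fluorescence as the cytotoxicity counter-screen.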

The test system of experiment [2] is thyroid hormone receptor (rat, GH3 cells). The experiment is described as follows: qHTS assay to identify small molecule agonists of the thyroid receptor (TR) signaling pathway (AID 743066; calls by dose curve). (Quantitative high-throughput screening tests each substance at several concentrations.)
Experiment [3] addresses Estrogen receptor (Homo sapiens) (UniProt P03372). The experiment is described as follows: qHTS assay to identify small molecule antagonists of the estrogen receptor alpha (ER-alpha) signaling pathway (AID 743069; active means well fitted curve in the direction sought with a large enough effect in the signal ratio in the repeat runs, not every such curve was filed as active; the % refers to the signal ratio). Put shortly: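 HEK293 ER-alpha-UAS-bla GripTite cells, held overnight in 2% charcoal-stripped FBS, 5,000 cells/well, preincubated 4 h, then compound plus 17beta-estradiol for 18 h at 37C. Beta-lactamase read by LiveBLAzer B/G FRET substrate, 2 h at room temperature.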

Experiment [4] in a line: qHTS assay to identify small molecule antagonists of the estrogen receptor alpha (ER-alpha) signaling pathway - cell viability counter screen (AID 743074; calls by dose curve;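 further: HEK293 cells carrying ER-alpha-UAS-bla reporter stimulated with 17beta-estradiol; nearly all actives have a fitted effect of over 45% in size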).
Experiment [5] concerns the target Estrogen receptor (Homo sapiens) (UniProt P03372). The experiment is described as follows: qHTS assay to identify small molecule agonists of the estrogen receptor alpha (ER-alpha) signaling pathway (AID 743075; calls by dose curve).
For experiment [6] the target is unchanged. Kind of experiment: qHTS assay to identify small molecule agonists of the estrogen receptor alpha (ER-alpha) signaling pathway using the BG1 cell line (AID 743079). Further: nearly all actives have a fitted effect of over 20% in size. Further: potency means the concentration at half of the fitted maximal effect.
Experiment [7] is described as follows: qHTS assay to identify small molecule antagonists of the estrogen receptor alpha (ER-alpha) signaling pathway using the BG1 cell line (AID 743080; calls by dose curve;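 further: BG1 cells stimulated with 17beta-estradiol alongside compound; series mostly up to about 70 µM; nearly all actives have a fitted effect of over 25% in size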). Put shortly: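 Luminescence from a 4×ERE-luciferase reporter in BG1-Luc-4E2 cells served as read-out. Cells, pre-cultured 5 days in stripped-serum phenol-red-free medium, were exposed to compound with 17beta-estradiol co-stimulation for 21.5 h at 37 C.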

Experiment [8] can be described thus: qHTS assay to identify small molecule antagonists of the estrogen receptor alpha (ER-alpha) signaling pathway using the BG1 cell line - cell viability counter screen (AID 743081).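 Further: compound given together with 17beta-estradiol as the ER stimulus; series mostly up to about 70 µM; nearly all actives have a fitted effect of over 45% in size.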
Experiment [9] has as its target Aromatase (Homo sapiens) (UniProt P11511). The experiment is described as follows: qHTS assay to identify aromatase inhibitors (AID 743083). Further: series mostly up to about 70 µM; nearly all actives have a fitted effect of over 55% in size.
A short description of experiment [10]: qHTS assay to identify aromatase inhibitors - cell viability counter screen (AID 743084).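 Further: cells stimulated with testosterone during compound exposure; nearly all actives have a fitted effect of over 55% in size.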
Experiment [11] deals with Aryl hydrocarbon receptor (Homo sapiens) (UniProt P35869). The experiment is described as follows: qHTS assay to identify small molecule that activate the aryl hydrocarbon receptor (AhR) signaling pathway (AID 743085).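 Further: HG2L7.5c1 human HepG2 liver cells with stably integrated DRE-driven firefly reporter; series mostly up to about 70 µM; nearly all actives have a fitted effect of over 15% in size.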 Put shortly: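 Stably transfected human liver carcinoma cells (HG2L7.5c1; 20 DRE-firefly luciferase) were incubated 5 h, dosed, and kept 24 h at 37C. Agonism was scored from increased luciferase luminescence.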
Aryl hydrocarbon receptor (Homo sapiens), sequence (P35869 whole entry, looked up): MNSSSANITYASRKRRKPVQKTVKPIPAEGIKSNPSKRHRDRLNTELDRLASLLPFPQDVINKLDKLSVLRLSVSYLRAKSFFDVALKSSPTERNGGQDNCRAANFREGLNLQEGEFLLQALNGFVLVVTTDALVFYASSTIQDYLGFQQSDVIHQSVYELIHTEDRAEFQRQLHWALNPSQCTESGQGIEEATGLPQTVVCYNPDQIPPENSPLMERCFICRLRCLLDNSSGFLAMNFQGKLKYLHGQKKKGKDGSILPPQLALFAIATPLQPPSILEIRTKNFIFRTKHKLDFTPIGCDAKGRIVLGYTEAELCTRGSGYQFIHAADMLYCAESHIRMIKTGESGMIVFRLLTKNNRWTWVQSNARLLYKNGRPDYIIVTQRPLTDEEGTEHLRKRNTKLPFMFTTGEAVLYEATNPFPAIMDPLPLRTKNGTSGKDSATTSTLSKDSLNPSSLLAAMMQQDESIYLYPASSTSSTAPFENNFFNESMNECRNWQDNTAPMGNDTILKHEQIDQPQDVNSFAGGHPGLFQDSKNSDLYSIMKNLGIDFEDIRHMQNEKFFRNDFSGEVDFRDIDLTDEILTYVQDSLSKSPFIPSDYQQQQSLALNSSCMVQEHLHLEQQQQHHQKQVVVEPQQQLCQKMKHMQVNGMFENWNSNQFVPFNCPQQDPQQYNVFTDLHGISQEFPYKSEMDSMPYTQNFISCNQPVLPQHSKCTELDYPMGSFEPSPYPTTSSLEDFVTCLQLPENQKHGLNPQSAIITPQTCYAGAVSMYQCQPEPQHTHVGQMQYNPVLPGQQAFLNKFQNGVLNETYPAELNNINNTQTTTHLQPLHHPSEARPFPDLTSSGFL

The nature of experiment [12]: qHTS assay to identify small molecule that activate the aryl hydrocarbon receptor (AhR) signaling pathway - cell viability counter screen (AID 743086).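 Further: HepG2 liver cells carrying the AhR DRE luciferase reporter; series mostly up to about 70 µM; nearly all actives have a fitted effect of over 45% in size.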 The essentials:
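HepG2-AhR-luc (HG2L7.5c1) cells, 4000/well, treated 24 h at 37 C with compound; viability measured as CellTiter-Fluor fluorescence after 30 min in the same wells as the luciferase read.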

The target in experiment [13] is Peroxisome proliferator-activated receptor gamma (Homo sapiens) (UniProt P37231). Kind of experiment: qHTS assay to identify small molecule agonists of the peroxisome proliferator-activated receptor gamma (PPARg) signaling pathway (AID 743094; active means well fitted activation curve with a large enough effect in the signal ratio in the repeat runs, not every such curve was filed as active; the % refers to the signal ratio). The essentials:
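Compounds dissolved in DMSO were added to PPARg UAS-bla HEK293H cells for 17 h at 37C, and reporter expression was quantified by fluorescence intensity after 1 h with LiveBLAzer B/G FRET substrate.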

The nature of experiment [14]: qHTS assay for small molecule agonists of the antioxidant response element (ARE) signaling pathway (AID 743202; active means well fitted activation curve with a large enough effect in the signal ratio in the repeat runs, not every such curve was filed as active; the % refers to the signal ratio). The essentials:
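ARE-bla HepG2 cells (beta-lactamase reporter under the antioxidant response element), plated 5 hours, then exposed to compounds 16 hours at 37 C. LiveBLAzer B/G FRET substrate added for 2 hours at room temperature; fluorescence intensity read.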

Experiment [15] is described as follows: qHTS assay for small molecule activators of the heat shock response signaling pathway - cell viability counter screen (AID 743209). Further: nearly all actives have a fitted effect of over 50% in size. The essentials: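 Readout: CellTiter-Glo luminescence, 30 min at room temperature. System: HSE-bla HeLa cells, 1500/well, plated overnight. Treatment: compounds in DMSO, 5 h at 37 C.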
Experiment [16] is described as follows: qHTS assay for small molecule activators of the heat shock response signaling pathway (AID 743210; active means well fitted activation curve with a large enough effect in the signal ratio in the repeat runs, with a control signal flat, not every such curve was filed as active; the % refers to the signal ratio; further: series mostly up to about 63 µM). The essentials: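 HSE-bla HeLa cells (beta-lactamase reporter under heat shock response elements), plated overnight, then exposed to compounds 5 h at 37 C; LiveBLAzer B/G FRET substrate added, 2.5 h at room temperature, fluorescence intensity read.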
The nature of experiment [17]: qHTS assay to identify small molecule agonists of the peroxisome proliferator-activated receptor delta (PPARd) signaling pathway - cell viability counter screen (AID 743211). Further: nearly all actives have a fitted effect of over 55% in size. The essentials:
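In the same wells used for beta-lactamase reporter measurement, cytotoxicity is scored by CellTiter-Glo. HEK293H PPARd-bla cells receive compound for 17 h at 37C following a 5 h settling period.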

Experiment [18] can be described thus: qHTS assay to identify small molecule antagonists of the peroxisome proliferator-activated receptor gamma (PPARg) signaling pathway - cell viability counter screen (AID 743194). Further: nearly all actives have a fitted effect of over 55% in size. The essentials: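 Cytotoxicity counter screen in PPARg-bla HEK293H cells, same wells as reporter assay. Compounds plus 50 nM rosiglitazone (final) for 17 h at 37 C, then viability read by CellTiter-Glo luminescence.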

Experiment [19] in a line: qHTS assay for small molecule agonists of the antioxidant response element (ARE) signaling pathway - cell viability counter screen (AID 743203; calls by dose curve; further: nearly all actives have a fitted effect of over 55% in size). Put shortly:
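Following 16 hrs of compound treatment at 37C, HepG2 cells with an ARE-controlled beta-lactamase gene were lysed with CellTiter-Glo. Luminescence was read after 30 min at room temperature.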

The target in experiment [20] is Peroxisome proliferator-activated receptor gamma (Homo sapiens) (UniProt P37231). Kind of experiment: qHTS assay to identify small molecule antagonists of the peroxisome proliferator-activated receptor gamma (PPARg) signaling pathway (AID 743191; calls by dose curve; further: series mostly up to about 63 µM; nearly all actives have a fitted effect of over 30% in size). Put shortly:
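GeneBLAzer PPARg UAS-bla HEK293H cells, 5 h post-plating, exposed to compounds 17 h at 37C. LiveBLAzer B/G FRET substrate added for 1 h at room temperature; beta-lactamase reporter read by fluorescence intensity.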

Inconclusive results are not listed. The source made the active and inactive calls. Unless noted, the call rests on the fitted dose curve; in most records, active means well fitted curve in the direction sought with a large enough effect in the repeat runs; inconclusive means weak or mixed curves; inactive means no such curve, though single readings can be large; an effect the other way counts as inactive or inconclusive.

Aromatase (Homo sapiens), sequence (P11511 whole entry, looked up): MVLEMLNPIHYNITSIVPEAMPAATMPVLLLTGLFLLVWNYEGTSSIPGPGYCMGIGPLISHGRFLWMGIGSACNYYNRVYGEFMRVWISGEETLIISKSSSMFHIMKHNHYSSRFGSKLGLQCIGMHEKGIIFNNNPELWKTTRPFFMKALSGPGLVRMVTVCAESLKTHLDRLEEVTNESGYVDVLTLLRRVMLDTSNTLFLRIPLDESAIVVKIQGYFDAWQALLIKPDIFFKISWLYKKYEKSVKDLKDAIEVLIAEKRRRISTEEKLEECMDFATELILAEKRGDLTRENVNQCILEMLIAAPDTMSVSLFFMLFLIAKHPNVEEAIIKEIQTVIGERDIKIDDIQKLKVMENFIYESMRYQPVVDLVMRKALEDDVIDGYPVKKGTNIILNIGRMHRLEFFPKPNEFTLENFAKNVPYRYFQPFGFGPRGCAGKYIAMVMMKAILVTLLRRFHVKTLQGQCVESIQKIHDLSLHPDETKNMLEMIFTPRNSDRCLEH
Peroxisome proliferator-activated receptor gamma (Homo sapiens), sequence (P37231 whole entry, looked up): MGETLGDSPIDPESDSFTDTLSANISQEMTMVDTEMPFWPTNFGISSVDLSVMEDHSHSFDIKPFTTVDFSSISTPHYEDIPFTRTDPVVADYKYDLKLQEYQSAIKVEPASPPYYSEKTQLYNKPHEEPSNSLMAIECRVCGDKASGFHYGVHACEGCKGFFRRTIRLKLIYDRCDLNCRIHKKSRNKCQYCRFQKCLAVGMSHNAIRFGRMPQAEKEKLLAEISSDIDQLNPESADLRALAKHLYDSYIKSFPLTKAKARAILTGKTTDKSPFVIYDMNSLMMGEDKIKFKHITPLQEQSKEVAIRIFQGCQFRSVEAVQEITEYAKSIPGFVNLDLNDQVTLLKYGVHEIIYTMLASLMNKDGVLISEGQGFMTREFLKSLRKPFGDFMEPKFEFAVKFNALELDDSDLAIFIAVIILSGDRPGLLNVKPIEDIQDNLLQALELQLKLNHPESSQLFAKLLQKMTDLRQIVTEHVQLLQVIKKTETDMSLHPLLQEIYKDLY
Estrogen receptor (Homo sapiens), sequence (P03372 whole entry, looked up): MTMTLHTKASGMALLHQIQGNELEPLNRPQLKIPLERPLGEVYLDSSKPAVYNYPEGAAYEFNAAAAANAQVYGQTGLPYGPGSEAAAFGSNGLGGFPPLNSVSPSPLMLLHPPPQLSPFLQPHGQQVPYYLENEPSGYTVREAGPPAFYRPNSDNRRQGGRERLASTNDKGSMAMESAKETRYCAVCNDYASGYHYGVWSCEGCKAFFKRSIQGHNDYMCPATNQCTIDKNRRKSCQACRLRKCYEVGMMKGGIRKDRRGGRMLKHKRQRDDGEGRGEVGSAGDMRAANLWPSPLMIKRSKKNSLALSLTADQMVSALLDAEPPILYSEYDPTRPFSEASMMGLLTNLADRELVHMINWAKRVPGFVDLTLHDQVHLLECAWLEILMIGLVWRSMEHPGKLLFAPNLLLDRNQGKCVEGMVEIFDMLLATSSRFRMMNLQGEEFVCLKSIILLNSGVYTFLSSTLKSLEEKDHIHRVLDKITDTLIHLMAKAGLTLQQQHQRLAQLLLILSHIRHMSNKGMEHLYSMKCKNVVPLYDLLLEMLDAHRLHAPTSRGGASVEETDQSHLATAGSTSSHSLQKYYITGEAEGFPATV

As for `CC(C)(C)C(=O)NCCCC(=O)O`, the Potency entry in experiment [1], in experiment [2], in experiment [4], in experiment [5], in experiment [6] and in experiment [7] was “inactive” throughout. The Potency entry in [9], in experiment [11], in experiment [14] and in experiment [15] was “inactive” in each case. Also, the outcome in experiment [3], in experiment [8], in experiment [10], in [12], in experiment [13] and in experiment [16] was inactive. The compound was called inactive in experiment [17].
For `O=C(O)Cc1ccccc1Oc1ccc(Cl)cc1Cl`, the Potency entry in [1], in experiment [2], in [4], in experiment [5], in experiment [6] and in experiment [7] was “inactive” in each case. The Potency result in [9] and in experiment [15] was “inactive” each time. Moreover, the result in experiment [3], in experiment [8], in experiment [10], in experiment [13], in experiment [18] and in experiment [19] was inactive. The result in experiment [16] and in [17] was inactive.
Consider `CCCC(=O)CC`, for which the Potency entry in [1], in [2], in experiment [4], in [5], in experiment [7] and in experiment [9] was “inactive” throughout. Moreover, the Potency entry in [11], in [14] and in experiment [15] was “inactive” throughout. For the same compound, the compound was classed as inactive in experiment [3], in [8], in experiment [10], in experiment [12], in experiment [13] and in experiment [17]. In [6], the Potency was 28.1 µM (active).
Turning to `Nc1cc(S(=O)(=O)O)ccc1O`, the Potency entry in experiment [1], in experiment [2], in experiment [4], in experiment [5], in experiment [6] and in [7] was “inactive” in each case. The Potency result in experiment [9], in experiment [11], in [14] and in experiment [15] was “inactive” in each case. Further, the compound was called inactive in experiment [3], in [8], in experiment [10], in experiment [13], in [20] and in [19]. The result in experiment [16] and in experiment [17] was inactive.
As for `Cc1cccc(N)n1`, the Potency result in [1], in [2], in experiment [4], in experiment [5], in experiment [6] and in experiment [7] was “inactive” each time. Also, the Potency result in [9], in experiment [11], in [14] and in [15] was “inactive” each time. In addition, the outcome in experiment [3], in experiment [8], in [10], in experiment [13], in experiment [20] and in experiment [19] was inactive. Also, the call in experiment [16] and in experiment [17] was inactive.
For the compound `O=C(O)COc1ccc2ccccc2c1`, the Potency entry in experiment [1], in experiment [2], in experiment [4], in experiment [5], in experiment [6] and in experiment [7] was “inactive” each time. Also, the Potency result in [9] and in experiment [15] was “inactive” throughout. The result in experiment [3], in [8], in experiment [10], in experiment [12], in experiment [13] and in experiment [19] was inactive. The result in experiment [16] and in experiment [17] was inactive.
In the case of `COC(=O)N/N=C/c1c[n+]([O-])c2ccccc2[n+]1[O-]`, the Potency entry in [1], in [2], in experiment [4], in experiment [5], in [6] and in [7] was “inactive” in each case. For the same compound, the Potency result in [9], in experiment [11] and in experiment [15] was “inactive” each time. The result in experiment [3], in [8], in experiment [10], in experiment [12], in [13] and in experiment [18] was inactive. Also, the compound was called inactive in experiment [19], in [16] and in [17].
As for `CC/C=C/CCCCCCCCCCOC(C)=O`, the Potency result in experiment [1], in experiment [2], in experiment [4], in experiment [5], in experiment [6] and in experiment [7] was “inactive” each time. Moreover, the Potency result in [9], in experiment [11], in [14] and in experiment [15] was “inactive” in each case. Also, the call in [3], in [8], in experiment [10], in experiment [12], in experiment [13] and in experiment [19] was inactive. Besides, the compound was called inactive in experiment [16].

(Values after PubChem BioAssay (Tox21).)
